The sample as a whole holds a higher share of hits than the screen did.
Cycloheximide cs = Cycloheximide Counterscreen for Small Molecule Inhibitors of Shiga Toxin | max response, % | cell reporter, cycloheximide protein synthesis inhibition counterscreen | 300,000 compounds, 12% hits; in the data active = max response mostly above about 13%, no sharp cut-off; inactive = mostly below about 14%; note: read at 38.3 µM for the half of the compounds with a filed dose; 0% is about no effect
AmpC inh no detg = qHTS Inhibitors of AmpC Beta-Lactamase (assay without detergent); P00811; AmpC nitrocefin hydrolysis, absorbance 480 nm, 0.0001% Triton; Potency, µM (doses to about 57.1 µM), inactives show at the highest dose activity change, negative = inhibition, usual class: inhibitors; 330,000 compounds, 0.52% hits;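 note: potency is the fitted concentration of half-maximal effect; plate controls were no compound for no effect and no enzyme for full effect; nearly all actives have a fitted effect of over 20% in size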
Target sequence (P00811 whole entry, looked up): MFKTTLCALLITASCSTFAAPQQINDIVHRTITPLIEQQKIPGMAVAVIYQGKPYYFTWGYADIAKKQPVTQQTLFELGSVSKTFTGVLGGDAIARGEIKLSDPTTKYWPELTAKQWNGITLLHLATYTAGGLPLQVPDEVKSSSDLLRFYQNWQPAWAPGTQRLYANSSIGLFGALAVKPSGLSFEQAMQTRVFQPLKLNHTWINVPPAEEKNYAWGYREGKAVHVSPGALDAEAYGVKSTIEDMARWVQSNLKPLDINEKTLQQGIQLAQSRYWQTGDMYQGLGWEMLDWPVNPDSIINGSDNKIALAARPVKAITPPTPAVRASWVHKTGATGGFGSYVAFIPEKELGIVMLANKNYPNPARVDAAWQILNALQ
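20 mM phosphate pH 7.0 + 0.01% (detergent screen) or 0.0001% Triton X-100; 5.3 nM AmpC reagent; cpd preinc 15 min RT; nitrocefin (800 uM stock) to start; A480 q20 s × 4 min; Activity was normalised to no-enzyme and no-compound control wells.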
AmpC inh detg = qHTS Inhibitors of AmpC Beta-Lactamase (assay with detergent) | Potency, µM (titrated, usually from 114 µM), for the others: top-dose activity change, negative = inhibition, usual class: inhibitors | AmpC hydrolysis of nitrocefin, absorbance 480 nm, 0.01% Triton | 370,000 compounds, 0.041% hits | P00811;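 note: potency is the fitted concentration of half-maximal effect; 0% = no-compound wells and -100% = no-enzyme wells; nearly all actives have a fitted effect of over 25% in size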
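20 mM phosphate pH 7.0 + 0.01% (detergent screen) or 0.0001% Triton X-100; 5.3 nM AmpC reagent; cpd preinc 15 min RT; nitrocefin (800 uM stock) to start; A480 q20 s × 4 min; Activity was normalised to no-enzyme and no-compound control wells.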
Shiga inhibitor = A qHTS for Small Molecule Inhibitors of Shiga Toxin. Vero cells, Shiga toxin protein synthesis inhibition reporter. inhibition, % at 38.7 µM. 290,000 compounds, 9.2% hits; in the data active = inhibition mostly above about 28%, no sharp cut-off; inactive = mostly below about 43%; note: 0% is about no effect
NS1 inh = qHTS Assay for Inhibitors of Influenza NS1 Protein Function; AID 2326, 2010; 270,000 compounds, 0.4% hits; Potency, µM (doses to about 46.1 µM), inactives show at the highest dose activity, positive = more growth; calls by dose curve; note: potency is the fitted concentration of half-maximal effect; actives are rising curves; nearly all actives have a fitted effect of over 50% in size
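Growth recovery, yeast-based: influenza A NS1 expressed in S. cerevisiae causes slow growth, and suppressors are detected by OD600. The parent strain without NS1 is used as positive control.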
The depositor's hits bear a star; ? = inconclusive; nt = not tested or not shown; + = active, no number; ! = a repeat was not active; [ ] = dose if it differs, or a comment. Unless noted, calls come from the whole dose curve; as a rule, active = well fitted curve in the direction sought with a large enough effect; inconclusive = small, poorly fitted or top-dose-only effect, or another doubt; inactive = no such curve, though single readings can be large; an effect the other way counts as inactive or inconclusive.

SMILES	Cycloheximide cs	AmpC inh no detg	AmpC inh detg	Shiga inhibitor	NS1 inh
CC(=O)c1ccc(NC(=O)C2CCN(S(=O)(=O)c3cccs3)CC2)cc1	44*	-24%	9%	44*	-2%
Oc1ccccc1Nc1nc2ccccc2n2nnnc12	nt	nt	19%	nt	nt
CCN(CC)CC1CCN(c2ncc3ncnc(Nc4ccc(F)c(Cl)c4)c3n2)CC1	-17	nt	nt	-15	nt
COC(=O)c1sccc1NC(=O)c1cc2c(s1)CCCC2	13*	-31%	-5%	-10	-42%
CCC(C(=O)Nc1cccc(C(=O)O)c1C)c1ccccc1 (configuration not stated)	-4	-4%[2.29 µM]	-11%	6	6%
COc1cccc(CNC(=O)C2Cc3cc(S(=O)(=O)N4CCCCCC4)ccc3N2C(C)=O)c1 (configuration not stated)	nt	nt	14%	nt	nt
O=[N+]([O-])c1ccccc1S(=O)(=O)N1CCN(c2ccccc2)CC1	7	-25%	8%	-7	-11%
O=C(NCCOc1ccc(F)cc1)C1CCC(=O)N(CCc2ccccn2)C1 (configuration not stated)	10	-7%	?	-8	5%
CN(C)CCN(C(=O)C1CCN(S(=O)(=O)c2cccs2)CC1)c1nc2c(F)cccc2s1	nt	-14%	2%	nt	nt
Cc1cc(Nc2cccc(C(F)(F)F)c2)nc2ccc(NC(=O)c3cccnc3)cc12	nt	nt	14%	nt	nt
Cc1ccc2oc(C(=O)Nc3ccc(S(=O)(=O)N4CCCCC4C)cc3)cc(=O)c2c1 (configuration not stated)	nt	nt	13%	nt	nt
OCC#CCSc1nnc(-c2ccccc2Br)o1	27*	0%	-12%	38	1%
COc1ccc(C2=CSC(/N=C/c3ccc(F)cc3)=NN2)cc1	30*	2%	?	-4	-26%
COc1ccc(-n2c(C(C)(C)C)csc2=Nc2c(C)n(C)n(-c3ccccc3)c2=O)cc1	3	-20%	-6%	17	4%
CCOC(=O)c1c(NC(=O)c2ccc(S(=O)(=O)N3CCC(C)CC3)cc2)sc2c1CCN(C)C2	nt	nt	9%	nt	nt
CC(C)(C)c1ccc(-c2cc(-c3ccccc3O)[nH]n2)cc1	27*	-36%	?	59*	-3%
CCCCN(C)c1nc2c(S(=O)(=O)c3ccc(CC)cc3)nnn2c2ccc(Cl)cc12	nt	nt	9%	nt	nt
COc1cccc(CNC(=O)Cn2c(=O)n3nc(-c4cccc(F)c4)nc3c3ccccc32)c1	nt	nt	0%	nt	nt
O=C(Nc1cccnc1)c1ccc(Cl)c(Cl)c1	24*	-23%	-2%	nt	-49%
Clc1ccc2nc(CSc3nncn3-c3ccccc3)cn2c1	-1	-9%	-1%	-2	1%
O=C(CC1CC2CCC1C2)NCc1cccs1 (configuration not stated)	15*	-15%	3%	52	-13%
Oc1ccc(O)c(Cc2nc3ccccc3s2)c1	32*	-42%	2%	43*	nt
Cc1ccccc1C(=O)Nc1ccc(Br)cn1	49*	-22%	?	91*	-11%
CCC(=O)Nc1ccc(Br)c(Cl)c1	1	-16%	0%	13	9%
O=C(/C=C/c1cccs1)c1ccc(NC(=O)c2ccccc2F)cc1	25*	-22%	3%	40*	-17%
SMILES	Cycloheximide cs	AmpC inh no detg	AmpC inh detg	Shiga inhibitor	NS1 inh
CC(=O)c1cccc(OCC(O)CNCC2COc3ccccc3O2)c1 (configuration not stated)	2	25%	-3%	5	-3%
Cc1cccc(NC(=O)Cc2noc3ccccc23)c1	48*	4%	-3%	74*	11%
COc1ccc(N2CCC(CNC(=O)Nc3ccc(C)c(C)c3)C2)cc1 (configuration not stated)	-2	-16%	?	-18	?
Cc1ccccc1NC(=O)CSc1nc2ccccc2o1	23*	-15%	-2%	63*	-8%
COc1ccc(-c2nc(CS(=O)CC(=O)NC3CCCC3)c(C)o2)cc1 (configuration not stated)	-2	0%	-12%	-10	13%
N#Cc1ccc(OCC(=O)Nc2cccc(S(=O)(=O)NC3=NCCCCC3)c2)cc1	nt	-34%	-17%	nt	nt
COc1ccc(NC(=O)C2CCN(S(=O)(=O)c3cccc4nonc34)CC2)cc1	-1	-15%	-6%	21	11%
O=C1c2ccccc2-n2c1nc1ccccc1c2=O	32	-9%	?	52*!	-40%
O=C(O)c1c(Cl)c(Cl)c(Cl)c(Cl)c1C(=O)Nc1ccc2cn[nH]c2c1	nt	nt	nt	nt	-6%
Cn1c(NC(=O)CCc2ccccc2)cc(=O)n(C)c1=O	43*	-26%	-13%	70*	-19%
CCCCC/C=C/C=C1/C(=O)C=C[C@@H]1C/C=C\CCCC(=O)O	13	nt	nt	3	nt
Cc1ccc(NC(=O)CCCNC(=O)c2ccc(Cl)cc2)c(O)c1	69*	-17%	1%	91*	-2%
Cc1ccn(-c2ccc(NC(=O)c3cccs3)cc2)n1	33*	-18%	-15%	82*	-71%
COc1ccc(C(CNC(=O)c2cccc(NS(=O)(=O)c3ccccc3)c2)N(C)C)cc1 (configuration not stated)	16*	-23%	4%	27	10%
CCOC(=O)C1=C(Cc2ccc(F)cc2)C(=O)c2ccccc2C1=O	3	-39%	-12%	4	-187%
CCOC(=O)CN1C(=O)CN(c2ccc(C)cc2)C1=O	29*	-13%	2%	50*	-2%
CCCCC(=O)Nc1cc(-c2nc3ncccc3o2)ccc1C	-6	-13%	-1%	-3	4%
O=C(Nc1ccccc1)C1=C[C@H](c2ccc(Br)cc2)C[C@H](OCc2ccc(CO)cc2)O1	41*	-17%	9%	69*	9%
OC(CNCc1ccccn1)c1ccccc1 (configuration not stated)	-2	-12%	-10%	-6	7%
CN(/N=C/c1cc([N+](=O)[O-])ccc1O)c1ccccc1	22*	-25%	-10%	17	4%
Cc1cccc(OCCn2c(NC(=O)c3ccco3)nc3ccccc32)c1	26*	-9%	-7%	89*	-22%[9.22 µM]
COc1ccc(CNC(=O)CCN2C(=O)[C@@H]3Cc4ccccc4CN3C2=O)cc1	-3	3%	-1%	-11	2%
Clc1cc(NCc2cccs2)ccc1N1CCOCC1	46*	-12%	-1%	57*	-46%
Nc1cc(C(=O)O)[nH]c(=O)n1	nt	nt	nt	nt	-4%
Brc1ccc(N=Nc2ccc3ccccc3n2)cc1	36*	-9%	3%	54*	-3%
SMILES	Cycloheximide cs	AmpC inh no detg	AmpC inh detg	Shiga inhibitor	NS1 inh
Cc1ccc(CNC(=O)CC2(CC3=NS(=O)(=O)c4ccccc4N3)CCCC2)cc1	8.5*	2%	-12%	18	-21%
Cc1nnc(SCC(=O)Nc2sc3c(c2C#N)CCCCC3)n1N	20*	47%	1%	51*	-1%
CC(CNC(=O)c1cc(COc2ccc3ncccc3c2)on1)c1ccccc1 (configuration not stated)	-1	-5%	-11%	-4	-2%
CN(C)c1ccc(/C=C(/C#N)C(=O)NCc2ccccc2)o1	59*	-50%	?	31	13%
Cc1ccc(C(=O)NCC(=O)OCc2cc(=O)n3ccsc3n2)cc1	nt	nt	8%	nt	nt
c1ccc(N/N=C2\CCCc3ccccc32)nc1	18	131%	-3%	7	nt

Compound activity deposited in PubChem by National Center for Advancing Translational Sciences (NCATS).
